# From the supplement of paper PMC10981050
# Where “and” joins values, the source holds several entries; their conditions need not be identical. Equal values may be shown once. Where a name gives a salt, the structure may show the parent alone.
# How the values were obtained:
# Experiment in all cases: cell viability relative to vehicle control; higher = less cytotoxic
# Settings in all cases: 10 µM
# K562 = test system: K562
# Summary of the method: (§1)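 Screening covered the Selleck bioactive, kinase and epigenetic probe libraries, less identity-inconsistent compounds, on CRISPR-edited mutant clones and isogenic wild-type clones of four leukaemia lines. Cells, at 2000 per well in 50 µL medium, received a single 10 µM acoustically dispensed dose. After 48 h the supernatant was removed and CellTiter-Glo luminescence was read. Viability was analysed in Genedata Screener as percent of the on-plate vehicle control.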
# MARIMO = test system: MARIMO
# Summary of the method: as §1
# MOLM14 = test system: MOLM14
# Summary of the method: as §1
# OCI-AML2 = test system: OCI-AML2
# Summary of the method: as §1
Compound,cell viability (K562; SRSF2 genotype: SRSF2 P95H/wt),cell viability (K562; SRSF2 genotype: SRSF2 wt/wt),cell viability (MARIMO; SRSF2 genotype: SRSF2 P95H/wt),cell viability (MARIMO; SRSF2 genotype: SRSF2 wt/wt),cell viability (MOLM14; SRSF2 genotype: SRSF2 P95H/wt),cell viability (MOLM14; SRSF2 genotype: SRSF2 wt/wt),cell viability (OCI-AML2; SRSF2 genotype: P95H/wt),cell viability (OCI-AML2; SRSF2 genotype: wt/wt)
CC1(C)O[C@@H]2C[C@H]3[C@@H]4C[C@H](F)C5=CC(=O)C=C[C@]5(C)[C@@]4(F)[C@@H](O)C[C@]3(C)[C@]2(C(=O)CO)O1 [Fluocinolone acetonide (Flucort-N)],95% and 96%,92.6%,98.3%,104%,95.6%,91.6%,100%,109%
S=c1[nH]cnc2nc[nH]c12 [Mercaptopurine (6-MP)],58.5% and 51.3%,34.1%,82.1%,85.9%,74.4%,63.6%,83.2%,90%
CC(=O)N1CCN(CCOc2ccc(C3CCN(C4=Nn5c(nnc5C(F)(F)F)CC4)CC3)cc2)CC1,68.5% and 73%,71.5%,60.6%,57.4%,53.5%,53.2%,49.8%,59.7%
C[S+](CC[C@H](N)C(=O)[O-])C[C@H]1O[C@@H](n2cnc3c(N)ncnc32)[C@H](O)[C@@H]1O (stereo partly drawn) [Ademetionine disulfate tosylate],105% and 97.3%,103%,102%,110%,112%,115%,117%,110%
NCc1ccc(S(N)(=O)=O)cc1 [Mafenide Acetate],102% and 98.3%,94.8%,95.8%,106%,91.9%,101%,102%,110%
CC[N+](CC)(CC)CCOc1cccc(OCC[N+](CC)(CC)CC)c1OCC[N+](CC)(CC)CC [Gallamine triethiodide (Flaxedil)],96% and 97.9%,91.8%,101%,96.8%,101%,99.5%,99%,95.4%
C[C@](N)(Cc1ccc(O)c(O)c1)C(=O)O [Methyldopa (Aldomet)],90.6% and 100%,100%,97.2%,104%,98.3%,101%,98.4%,96.6%
CC(C)c1cccc(O)c(=O)c1,87.6% and 88.1%,83.2%,79.5%,70.3%,93.5%,96.4%,59.6%,59.8%
CC1(C)Cc2c(sc(NC(=O)c3ccn[nH]3)c2C(N)=O)C(C)(C)O1,103% and 101%,109%,96.6%,93.3%,110%,102%,101%,104%
CC(C)[C@H]1CC[C@H](C(=O)N[C@H](Cc2ccccc2)C(=O)O)CC1 [Nateglinide (Starlix)],103% and 101%,98.8%,97.8%,101%,97.9%,99.3%,105%,97.5%
O=C(/C=C/n1cnc(-c2cc(C(F)(F)F)cc(C(F)(F)F)c2)n1)N1CC(F)(F)C1,27.6% and 15.9%,11.8%,35.7%,36.6%,2.44%,1.55%,1.41%,2.6%
CN1CC2c3ccccc3Oc3ccc(Cl)cc3C2C1 (stereo not drawn) [Asenapine maleate],88.3% and 92.2%,88.2%,63%,78.8%,88%,92.6%,69.9%,73.2%
OC[C@H]1O[C@@](CO)(O[C@H]2O[C@H](CO)[C@@H](O)[C@H](O)[C@H]2O)[C@@H](O[C@H]2O[C@H](CO)[C@@H](O)[C@H](O)[C@H]2O)[C@@H]1O [Melezitose],107% and 99.6%,104%,99%,111%,102%,104%,96.3%,114%
COc1cc2nc(N3CCN(C(=O)C4CCCO4)CC3)nc(N)c2cc1OC (stereo not drawn) [Terazosin HCl],97.7% and 96.9%,96.6%,99.5%,102%,101%,99.2%,103%,104%
C=C[C@]1(C)C[C@@H](OC(=O)CS[C@@H]2C[C@H]3CC[C@@H](C2)N3C)[C@]2(C)[C@H](C)CC[C@]3(CCC(=O)[C@H]32)[C@@H](C)[C@@H]1O [Retapamulin],81.2% and 79.9%,84%,85.6%,84.6%,87.6%,84.5%,75.8%,84%
Cn1nnc(-c2ccc3c(c2)[nH]c2nc(Cc4ccccc4)nc(NC4CCC(N)CC4)c23)n1 (stereo not drawn),0.17%,0.16%,0.14%,0.19%,0.11%,0.13%,0.18%,0.13%
C=C1C(=O)O[C@H]2[C@H]1CCC(C)=C1CC[C@@](C)(O)[C@@H]12 [Micheliolide],28.9% and 41.7%,64.4%,15.9%,19.8%,7.9%,7.02%,5.22%,11.1%
Clc1ccc(C(Cn2ccnc2)OCc2c(Cl)cccc2Cl)c(Cl)c1 (stereo not drawn) [Isoconazole nitrate (Travogen)],73.3% and 76.4%,68.3%,70.2%,73.2%,77.6%,79.6%,75.9%,69.7%
COc1cccc(-c2cc(F)ccc2C2Cc3nc(N)nc(C)c3C(=O)N2)n1 (stereo not drawn),21.2% and 27.1%,24%,29.6%,24.7%,1.82%,3%,15.3%,19.9%
O=C(C=Cc1cccnc1)c1ccncc1,81.1% and 89%,77.7%,64.4%,62.8%,19.3%,18.4%,16.8%,28.9%
"Cn1cnc([N+](=O)[O-])c1Sc1ncnc2[nH]cnc12 [Azathioprine (Azasan, Imuran)]",53.6% and 63.6%,34.8%,82.2%,87.2%,85.2%,81.8%,87.7%,92%

Compound,cell viability (K562; SRSF2 genotype: SRSF2 P95H/wt),cell viability (K562; SRSF2 genotype: SRSF2 wt/wt),cell viability (MARIMO; SRSF2 genotype: SRSF2 P95H/wt),cell viability (MARIMO; SRSF2 genotype: SRSF2 wt/wt),cell viability (MOLM14; SRSF2 genotype: SRSF2 P95H/wt),cell viability (MOLM14; SRSF2 genotype: SRSF2 wt/wt),cell viability (OCI-AML2; SRSF2 genotype: P95H/wt),cell viability (OCI-AML2; SRSF2 genotype: wt/wt)
C[C@@H]1C/C=C/C=C/C=C/C=C/[C@H](O[C@@H]2O[C@H](C)[C@@H](O)[C@H](N)[C@@H]2O)C[C@@H]2O[C@](O)(C[C@@H](O)C[C@H]3O[C@@H]3/C=C/C(=O)O1)C[C@H](O)[C@H]2C(=O)O [Natamycin],102% and 105%,102%,100%,105%,98.5%,104%,101%,110%
CC(C)CCNC(=O)[C@H](CC(C)C)NC(=O)[C@H]1O[C@@H]1C(=O)O [Loxistatin Acid (E-64C)],107% and 106%,100%,102%,104%,101%,104%,106%,105%
CNC(=O)c1ccc2cc([C@@]3(O)CCn4cncc43)ccc2c1 [TAK-700 (Orteronel)],107% and 98.8%,97.3%,93.2%,105%,101%,100%,95.6%,104%
COc1c(N2CCNC(C)C2)c(F)cc2c(=O)c(C(=O)O)cn(C3CC3)c12 (stereo not drawn) [Gatifloxacin],97.2% and 103%,108%,112%,108%,102%,101%,104%,100%
CC(C)C[C@H](NC(=O)[C@@H](NC(=O)c1cccc(-c2ccccc2)n1)[C@@H](C)O)B(O)O,2.12% and 2.65%,3.78%,0.85%,2.98%,0.49%,0.44%,0.41%,2.11%
C[C@@H]1CC[C@@]2(NC1)O[C@H]1C[C@H]3[C@@H]4CC=C5C[C@@H](O[C@@H]6O[C@H](CO)[C@@H](O[C@@H]7O[C@@H](C)[C@H](O)[C@@H](O)[C@H]7O)[C@H](O)[C@H]6O[C@@H]6O[C@@H](C)[C@H](O)[C@@H](O)[C@H]6O)CC[C@]5(C)[C@H]4CC[C@]3(C)[C@H]1[C@@H]2C [Solamargine],85.3% and 85.5%,81.8%,51.5%,89.6%,81.6%,81.6%,91%,87.2%
C=C1CC[C@H](O)C/C1=C/C=C1\CCC[C@]2(C)[C@@H]([C@H](C)/C=C/[C@H](C)C(C)C)CC[C@@H]12 [Vitamin D2 (Ergocalciferol)],103% and 100%,102%,101%,104%,93.4%,102%,100%,98.3%
COc1nc2ccc(Br)cc2cc1[C@@H](c1ccccc1)[C@@](O)(CCN(C)C)c1cccc2ccccc12 [Bedaquiline],74.8% and 74.5%,85.4%,70.4%,69.3%,51.8%,75.5%,38.5%,55.4%
[I-].[K+] [Potassium iodide],100% and 96%,100%,107%,105%,106%,100%,102%,112%
Cc1cc(SCc2sc(-c3ccc(C(F)(F)F)cc3)nc2C)ccc1OCC(=O)O,102% and 95.2%,96.7%,92%,103%,87.6%,97.3%,90.4%,95.4%
C#C[C@]1(O)CC[C@H]2[C@@H]3CCC4=CCCC[C@@H]4[C@H]3C(=C)C[C@@]21CC [Desogestrel],77.9% and 78.3%,78.7%,75.4%,81.7%,71.4%,79.9%,61%,63%
CC(C)NC[C@H](O)COc1ccc(CCOCC2CC2)cc1 [Levobetaxolol HCl],91.7% and 81.4%,83%,83%,90.6%,89.1%,91.8%,79.4%,98.4%
Nc1nc(=O)[nH]c2c1ncn2[C@@H]1O[C@H](CO)[C@@H](O)[C@H]1O [Isoguanosine],101% and 98.5%,98.7%,94.7%,97.7%,93.3%,96.8%,106%,91.8%
CCN[C@H]1CN(CCCOC)S(=O)(=O)c2sc(S(N)(=O)=O)cc21 [Brinzolamide],87.4% and 79.5%,85.7%,83.7%,88.2%,83.2%,86.5%,84.2%,90.2%
COc1cc(N2CCC(N)CC2)ccc1Nc1ncc(Cl)c(-c2c[nH]c3ccccc23)n1,14.5% and 15.7%,7.15%,37.8%,33.6%,1.81%,5.73%,6%,16.7%
COc1ccc(/C=C/c2cc(O)cc(O)c2)cc1O [Rhapontigenin],95.7% and 103%,105%,101%,97.9%,119%,109%,94.2%,86.2%
CC(=O)Nc1cccc(-n2c(=O)n(C3CC3)c(=O)c3c(Nc4ccc(I)cc4F)n(C)c(=O)c(C)c32)c1,67.7% and 87.2%,77.8%,39.6%,38.5%,42.3%,27.1%,39.8%,41.6%
O=C1Cc2ccccc2N1 [Oxindole],96.9% and 92%,98.4%,98.2%,103%,95%,98.9%,95.9%,105%
O=c1cc(N2CCOCC2)oc2c1ccc1ccccc12,96.7% and 102%,99.6%,93.3%,102%,89.2%,96.7%,87.6%,96.7%
CCOc1ccccc1OC(c1ccccc1)C1CNCCO1 (stereo not drawn) [Reboxetine mesylate],94.5% and 93.4%,90.7%,81.9%,91.7%,92.2%,95.8%,70.1%,97.4%
